The list is not random: actives were taken first. Their share in the collection is about 19%.
ELG1 DNA repair – inhibitors of ELG1-dependent DNA repair in HEK293T cells; 330,000 compounds, 2.3% hits; Potency, µM (highest dose often 46.1 µM), hits mostly inhibitors; HEK293T ELG1-luciferase reporter, luminescence, 16 h; DNA damage induced by 5-fluorouridine; also: nearly all actives have a fitted effect of over 55% in size
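In this reporter screen, reduction of luminescence relative to DMSO vehicle indicated activity. Compounds and 5-fluorouridine were added together to 2,000 cells per well, incubated for 16 hr at 37 °C, then developed with ONE-Glo.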
IL-1B inflam inh – blocks inflammasome-driven IL-1 beta release; THP-1 LPS/ATP IL-1B secretion, AlphaLISA, 16 h; hits give low values; AID 743279; activity change, % at 57.5 µM; 360,000 compounds, 4.7% hits; in the data active = activity change below about -50%; inconclusive = mostly about -30% to -49%
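THP-1 cells pretreated 1 hr with compounds (up to 57.5 uM final), then stimulated with LPS (250 ng/mL final) plus ATP (1.25 mM final); secreted IL-1B measured by AlphaLISA after 16 hr, decreased signal indicating inhibition.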
Giardia kill – kills Giardia lamblia. Giardia lamblia trophozoite viability. activity change, % at 7.66 µM, hits read low. 340,000 compounds, 0.15% hits; in the data active = activity change below about -80%; inconclusive = between about -30% and that limit;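 also: parasites exposed to compound for two days anaerobically before the ATP read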
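Anaerobic 48 hrs incubation at 37 deg C of 100 trophozoites/well with test compounds; ATPLite 1-Step luminescence, 15-30 min RT, reports cellular ATP as viability.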
TDP1 block – blocks human tyrosyl-DNA phosphodiesterase 1; recombinant TDP1, AlphaScreen DNA substrate cleavage; Potency, µM (top dose mostly 130 µM), hits mostly inhibitors; 350,000 compounds, 0.28% hits; AID 485290; also: nearly all actives have a fitted effect of over 40% in size
Target sequence (Q9NUW8 whole entry, looked up): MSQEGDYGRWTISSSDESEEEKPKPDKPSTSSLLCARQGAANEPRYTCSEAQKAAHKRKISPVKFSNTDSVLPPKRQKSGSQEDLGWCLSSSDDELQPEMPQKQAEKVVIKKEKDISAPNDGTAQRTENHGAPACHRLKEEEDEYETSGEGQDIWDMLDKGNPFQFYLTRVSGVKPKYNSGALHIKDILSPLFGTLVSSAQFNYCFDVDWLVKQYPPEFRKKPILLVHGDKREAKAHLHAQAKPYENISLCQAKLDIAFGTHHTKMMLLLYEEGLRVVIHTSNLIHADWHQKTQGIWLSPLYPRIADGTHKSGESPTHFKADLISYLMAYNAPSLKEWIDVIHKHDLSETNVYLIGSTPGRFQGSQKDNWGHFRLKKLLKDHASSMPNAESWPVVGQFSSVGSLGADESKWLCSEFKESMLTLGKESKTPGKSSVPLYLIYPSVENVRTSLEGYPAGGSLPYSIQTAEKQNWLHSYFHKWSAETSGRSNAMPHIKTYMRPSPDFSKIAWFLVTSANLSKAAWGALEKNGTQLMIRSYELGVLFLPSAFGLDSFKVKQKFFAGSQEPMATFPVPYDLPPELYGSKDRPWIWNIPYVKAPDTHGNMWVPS
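Recombinant E. coli-expressed Tdp1 (1 nM) preincubated with compound 15 min at RT, then 5'-biotin/3'-phosphotyrosine-FITC DNA substrate (15 nM) added for 5 min. AlphaScreen beads (10 ug/ml) added, 10 min RT; tyrosine-FITC cleavage read as signal loss.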
TDP1 cell noCPT – qHTS for Inhibitors of human tyrosyl-DNA phosphodiesterase 1 (TDP1): qHTS in cells in absence of CPT | DT40 Tdp1-/- hTDP1 cells, no CPT, ATP luminescence, 48 h | Potency, µM (titrated, usually from 46.2 µM), most hits filed as inhibitors | 420,000 compounds, 15% hits | AID 686978, 2013; also: nearly all actives have a fitted effect of over 55% in size
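Stably hTDP1-transfected Tdp1-null chicken DT40 cells were treated with library compounds minus camptothecin and grown for at least 48 hr at 37 °C, after which cellular ATP was quantified by luminescence.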
TDP1 cell CPT – growth inhibition of DT40 Tdp1-/-;hTDP1 cells with camptothecin (screen for TDP1 inhibitors); 420,000 compounds, 12% hits; Potency, µM (doses to about 46.2 µM), most hits filed as inhibitors; chicken DT40 Tdp1-/-;hTDP1 cells + 20 nM CPT, ATP luminescence, 48 h; AID 686979; also: nearly all actives have a fitted effect of over 55% in size
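Chicken DT40 Tdp1-/- cells stably complemented with human TDP1 were seeded at 400 cells/well in medium containing 20 nM camptothecin, exposed to pin-transferred compounds, and grown at 37 °C for at least 48 hr. Viability was read as ATP luminescence.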
Each line names hits and unclear results; the compound was inactive in the other large screens. Unless noted, calls follow the shape of the dose curve; as a rule, active = well fitted curve in the direction sought with a large enough effect; inconclusive = small, poorly fitted or top-dose-only effect, or another doubt; inactive = no such curve, though single readings can be large; an effect the other way counts as inactive or inconclusive.

CCCn1c(C)cc(C(=O)COC(=O)CN=C2NS(=O)(=O)c3ccccc32)c1C	TDP1 cell CPT inconclusive
CCN(CC)C(=O)CSc1nc2c(sc(=S)n2-c2ccc(C)cc2C)c(=O)[nH]1	none (no result: TDP1 block)
CCn1cc(C(=O)N2CCN(c3ccc(C(C)=O)cc3)CC2)c2cc(OC)c(OC)cc2c1=O	TDP1 cell CPT inconclusive
COc1ccc(NC(=O)CSc2nc3n[nH]c(C)c3c(=N)n2-c2ccc(Cl)c(C)c2)cc1OC	TDP1 cell noCPT inconclusive
CCOc1ccccc1CN1CCCC(C(=O)c2ccc(OC)c(OC)c2)C1 (configuration not stated)	TDP1 cell noCPT inconclusive, TDP1 cell CPT inconclusive (no result: TDP1 block)
O=C(Nc1cc(Cl)cc(Cl)c1)c1cc(S(=O)(=O)N2CCC3(CC2)OCCO3)ccc1F	TDP1 cell noCPT inconclusive, TDP1 cell CPT 21µM (no result: ELG1 DNA repair, IL-1B inflam inh, Giardia kill)
CC1(C)N=c2ccc([N+](=O)[O-])c(N)c2=[N+]1[O-]	ELG1 DNA repair inconclusive, Giardia kill inconclusive, TDP1 cell noCPT 20.6µM, TDP1 cell CPT 14.6µM (no result: TDP1 block)
COCC1CCCN(Cc2ccc3c(c2)CN(C(=O)c2ccc(-c4ccc(C)o4)cc2)CCO3)C1 (configuration not stated)	none (no result: ELG1 DNA repair, IL-1B inflam inh, Giardia kill, TDP1 block)
O=C(Cc1nc2ccccc2[nH]1)c1ccc(Cl)cc1	ELG1 DNA repair inconclusive, IL-1B inflam inh -99, TDP1 cell noCPT inconclusive, TDP1 cell CPT inconclusive
COc1ccc(-n2c(O)c(/C=N/NS(=O)(=O)c3ccc(C)c([N+](=O)[O-])c3)c3ccccc3c2=O)cc1OC	TDP1 cell noCPT inconclusive, TDP1 cell CPT inconclusive
CC(C)CC(=O)NC(c1ccccc1)c1c(O)ccc2ccccc12 (configuration not stated)	ELG1 DNA repair inconclusive, IL-1B inflam inh -80.2, TDP1 cell noCPT inconclusive, TDP1 cell CPT inconclusive (no result: TDP1 block)
CCCCn1c(SCc2cccc([N+](=O)[O-])c2)nc2ccsc2c1=O	ELG1 DNA repair inconclusive, TDP1 cell noCPT 23.1µM, TDP1 cell CPT inconclusive
COc1ccccc1NS(=O)(=O)c1cccc(C(=O)N/N=C/c2c(C)nn(-c3ccccc3)c2N2CCCC2)c1	ELG1 DNA repair inconclusive, TDP1 cell noCPT 20.6µM, TDP1 cell CPT 20.6µM
Cc1cc(C)c2oc(C(=O)N3CCN(Cc4ccccc4)CC3)cc(=O)c2c1	none (no result: TDP1 block)
COc1ccccc1N1CCN(C(=O)c2cccc3c(=O)c(C)c(-c4ccccc4)oc23)CC1	ELG1 DNA repair 21µM, TDP1 cell noCPT inconclusive, TDP1 cell CPT inconclusive
COC(=O)CSc1ccc(S(=O)(=O)N2CCCCCC2)cc1[N+](=O)[O-]	ELG1 DNA repair 10µM
COc1ccc([N+](=O)[O-])cc1NCC(=O)Nc1cccc(S(=O)(=O)N2CCCC2)c1	ELG1 DNA repair inconclusive, TDP1 cell noCPT 16µM, TDP1 cell CPT inconclusive
COc1ccccc1Cn1cc(C(=O)c2ccc(C)cc2)c(=O)c2cc3c(cc21)OCCO3	TDP1 cell noCPT 21µM, TDP1 cell CPT 15µM (no result: ELG1 DNA repair, IL-1B inflam inh, Giardia kill)
Cc1csc(SCC(=O)c2cc(C)n(Cc3cccs3)c2C)n1	ELG1 DNA repair inconclusive, Giardia kill inconclusive, TDP1 cell CPT 18µM
CCOc1ccc(NC(=O)c2c(NCc3cccs3)sc3c2CCC(C)C3)cc1 (configuration not stated)	TDP1 cell noCPT inconclusive, TDP1 cell CPT inconclusive (no result: ELG1 DNA repair, IL-1B inflam inh, Giardia kill)
COc1ccccc1N1CCN(C(=O)c2oc3ccccc3c2C)CC1	TDP1 cell noCPT 21µM, TDP1 cell CPT 16µM
Cc1ccc(-c2cc(C(F)F)n3ncc(C(=O)N4CCCCC4c4cccnc4)c3n2)cc1 (configuration not stated)	ELG1 DNA repair 18µM, TDP1 cell noCPT inconclusive, TDP1 cell CPT inconclusive
O=C(COC(=O)c1ccco1)Nc1cccc(S(=O)(=O)N2CCOCC2)c1	none (no result: ELG1 DNA repair, Giardia kill, TDP1 block)
O=C(CN1CCN(Cc2ccccc2Cl)CC1)N=Nc1c(O)[nH]c2ccccc12	ELG1 DNA repair 21µM, TDP1 cell noCPT inconclusive, TDP1 cell CPT inconclusive
O=C1C2C(c3ccccc3)CC=CC2[C@H](c2ccc(C(F)(F)F)cc2)N1Cc1ccccc1 (some centres not stated)	ELG1 DNA repair inconclusive, TDP1 cell noCPT inconclusive, TDP1 cell CPT 18.4µM
O=C(CCc1ccccc1)Nc1cc2c3c(c1)CC(=O)N3CCC2	ELG1 DNA repair inconclusive, TDP1 cell noCPT inconclusive
N#Cc1c(NC(=O)c2ccccc2)sc2c1CCCCC2	ELG1 DNA repair inconclusive, IL-1B inflam inh inconclusive, TDP1 cell noCPT inconclusive
OCC[C@H]1C[C@H](O)[C@@H](O)[C@@]2(CCCc3ccccc3O2)O1	none
CC(C)c1ccc(C(=O)Nc2ccc(N3CCOCC3)cc2)cc1	TDP1 cell noCPT 21µM, TDP1 cell CPT 18µM
CCc1ccc(OC(C)C(=O)Nc2ccc(S(=O)(=O)Nc3nccs3)cc2)cc1 (configuration not stated)	none
Cc1ccc(CSc2nc3ccccc3c(=O)n2C)cc1	ELG1 DNA repair inconclusive, TDP1 cell noCPT inconclusive, TDP1 cell CPT inconclusive (no result: TDP1 block)

From PubChem BioAssay
